Bioassay records: PubChem BioAssay, National Center for Advancing Translational Sciences (NCATS)
The sample as a whole holds a higher share of hits than the screen did.
Lassa entry inh – Lassa virus entry inhibition. Lassa virus pseudotype entry inhibition, cell reporter. Potency, µM (highest dose often 37.9 µM), for the others: at the highest dose activity change, negative = inhibition, most hits filed as inhibitors. 300,000 compounds, 1.2% hits. AID 540256; calls by dose curve; tested in HEK293 cells; note: potency is the fitted concentration of half-maximal effect; % is set by controls: 0 for no effect and ±100 for the full control effect; nearly all actives have a fitted effect of over 50% in size
Shiga inhibitor – inhibitors of Shiga toxin in Vero cells. 290,000 compounds, 9.2% hits. inhibition, % at 38.7 µM. Vero cells, Shiga toxin protein synthesis inhibition reporter; in the data active = inhibition mostly above about 28%, no sharp cut-off; inactive = mostly below about 43%; note: 0% is about no effect
CHX counter – counter-screen hit for Shiga toxin inhibitors, cycloheximide. cell reporter, cycloheximide protein synthesis inhibition counterscreen. max response, %. 300,000 compounds, 12% hits. AID 2314; in the data active = max response mostly above about 13%, no sharp cut-off; inactive = mostly below about 14%; note: read at 38.3 µM for the half of the compounds with a filed dose; 0% is about no effect
VACV mCherry inh – inhibitors of vaccinia virus infection (mCherry reporter signal). 310,000 compounds, 0.63% hits. AID 720579. Potency, µM (highest dose often 36.5 µM), without a hit: top-dose activity change, negative = inhibition, actives largely listed as inhibitors. Vaccinia virus mCherry reporter infection, fluorescence; calls by dose curve; tested in A549 cells; note: potency is the fitted concentration of half-maximal effect; % is set by controls: 0 for no effect and ±100 for the full control effect; nearly all actives have a fitted effect of over 35% in size
Vaccinia Venus – vaccinia inhibition (Venus reporter); Vaccinia virus Venus reporter expression, fluorescence; Potency, µM (titrated, usually from 36.5 µM), for inactives: top-dose activity change, negative = inhibition, hits mostly inhibitors; 330,000 compounds, 0.46% hits; AID 720580; calls by dose curve; tested in A549 cells; note: potency is the fitted concentration of half-maximal effect; % is set by controls: 0 for no effect and ±100 for the full control effect; nearly all actives have a fitted effect of over 30% in size
MARV entry inh – Marburg virus entry inhibition. Marburg virus pseudotyped entry inhibition, cell reporter. Potency, µM (highest dose often 37.8 µM), for the others: at the top dose activity change, negative = inhibition, hits mostly inhibitors. 300,000 compounds, 1.8% hits. AID 540276; calls by dose curve; tested in HEK293 cells; note: potency is the fitted concentration of half-maximal effect; % is set by controls: 0 for no effect and ±100 for the full control effect
* marks the source's active call; other numbers are inactive results; i = inactive; ? = inconclusive; nt = not tested or not shown; ! = not confirmed by another sample; [ ] = another dose, or the depositor's remark.

SMILES	Lassa entry inh	Shiga inhibitor	CHX counter	VACV mCherry inh	Vaccinia Venus	MARV entry inh
COc1ccc2c(c1OC)C(=O)OC2	nt	-17.8	-1.9	i	0.6%	nt
Cc1c(C(=O)N2CCCCCC2)c(S(=O)(=O)Nc2cccc(F)c2)c(C)n1C	nt	-9.8	-0.6	1.2%[7.34 µM]	7.3%[7.34 µM]	nt
O=C(COC(=O)c1ccc(N2CCCC2=O)cc1)c1ccccc1	6.4%	82.7*	31.4*	-9.1%	-14.2%	17.5%[46.1 µM]
O=C(Nc1ccc(F)c(Cl)c1)C1CCCN(c2ncnc3onc(-c4ccc(F)cc4)c23)C1 (stereo not given)	11.1%[46.1 µM]	nt	nt	-14.8%	-19.8%	nt
COc1ccc(-c2cc3c(=O)n(CC(=O)NCc4ccc(C)cc4)ncn3n2)cc1	nt	9.7	1.6	0.8%	-5.2%	nt
Cc1cccc(NC(=O)c2oc3ccc(S(=O)(=O)N(C)C4CCCCC4)cc3c2C)c1C	-24.0%[46.1 µM]	nt	nt	-5.6%	-16.4%	nt
O=C(Nc1ccccc1F)C1CC1c1ccccc1 (stereo not given)	-4.5%	41.0*	11.6	-14.3%	-15.5%	8.2%
COc1cc2c(C(=O)N3CCN(C)CC3)c(C)n(-c3ccccc3)c2cc1Br	13.2%	-5.0	11.3	nt	nt	?
O=C(N/N=C1\CC2CC=CC12)c1ccc(O)cc1 (stereo not given)	?	51.0*	29.8*	-21.9%	-0.8%	1.1%[46.1 µM]
CC(C)c1ccc(-c2nnn(CCC#N)n2)cc1	0.0%	72.2*	26.7*	-1.2%	-12.3%	46.1%[46.1 µM]
CSc1nnc(N2C(=O)C(O)=C(C(=O)c3ccc(C)o3)C2c2ccc(C)cc2)s1 (stereo not given)	nt	95.4*	34.8*	nt	nt	nt
Cn1nnnc1SCC(=O)c1ccc(Br)s1	6.3%	12.9	10.1	nt	-16.7%	18.5%
CC(C)(C)N1C(=O)c2ccc(C(=O)Nc3ccc(O)cc3)cc2C1=O	-15.8%	45.6*	23.3*	?	-21.8%	?
Cc1nc(NC(=O)CCl)sc1C(=O)N(C)C	nt	22.5	-3.0	?	?	nt
COc1ccc(C2=C(CN(C)C)C(c3ccccc3)c3ccccc3O2)cc1 (stereo not given)	12.6µM*	-3.1	-5.5	nt	?	?
Nc1cccc(Nc2nc(OC(C(F)(F)F)C(F)(F)F)nc(OC(C(F)(F)F)C(F)(F)F)n2)c1	?	-16.7	-2.4	-33.2%[1.46 µM]	28.2µM*	?
COc1ccccc1NC(=O)Nc1ccc(S(=O)(=O)Nc2onc(C)c2C)cc1	2.6%	nt	nt	i	-8.7%	?
CC(C)c1ccc(OCC(=O)NC2CCCC2)cc1	nt	63.0*	34.1*	nt	nt	nt
O=C(Nn1cnc2ccccc2c1=O)c1ccccc1Cl	11.0%	28.7	16.9*	-4.7%	-4.3%	29.0%
COc1ccc(C(=O)Nc2cc(C)on2)c(OC)c1	nt	40.7*	38.4*	nt	nt	nt
Oc1ccc(/C=N/NC(=S)NCC2CCCO2)cc1 (stereo not given)	-20.8%	-6.2	1.0	-14.0%	-9.8%	-4.2%[46.1 µM]
Cc1ccc(/C=N/n2c(COc3ccccc3)n[nH]c2=S)s1	6.51µM*	-15.1	4.5	nt	nt	7.6%
O=C(Nc1ccc2c(c1)OCCO2)C1CCCN(S(=O)(=O)Cc2ccccc2)C1 (stereo not given)	3.5%	71.9*	55.8*	-5.9%	-12.4%	18.2%[46.1 µM]
Cc1cccc(-c2nnc(SCCC(=O)N3CCOCC3)o2)c1	?	50.3	9.0	-16.8%	-18.6%	3.0%
Cc1cc(C)nc(SCC(=O)NNC(=O)c2cccs2)n1	2.7%[46.1 µM]	-9.2	-2.5	-12.4%	?	17.2%[46.1 µM]
SMILES	Lassa entry inh	Shiga inhibitor	CHX counter	VACV mCherry inh	Vaccinia Venus	MARV entry inh
O=C(N/C(=C/c1cccc([N+](=O)[O-])c1)C(=O)N1CCOCC1)c1ccccc1Br	-1.8%	-9.4	7.2	i	-10.8%	5.0%
Cc1onc(-c2ccccc2Cl)c1C(=O)Nc1ccccc1C(=O)NC(C)C	?	-1.5	-4.0	-14.6%	-22.3%	9.2µM*
CCCNC(=O)OC[C@H]1O[C@H](CCO/N=C(\C)CCC(=O)OC[C@H]2O[C@H](C#Cc3ccccc3)C=C[C@@H]2Oc2ccc(C)cc2)C=C[C@@H]1Oc1ccc(OC)cc1	nt	nt	nt	nt	nt	-28.6%[14.2 µM]
CCOc1ccc(CCNC(=O)C2CCN(C(=O)N3CC(CC)Oc4ccccc43)CC2)cc1 (stereo not given)	?	nt	nt	-7.6%	-16.7%	nt
CCOc1cccc2sc(N(CCCN(C)C)C(=O)c3ccc(S(=O)(=O)N(CC)Cc4ccccc4)cc3)nc12	?	-16.3	-5.9	?	?	?
COc1ccccc1OCCOCCOc1ccc(C)cc1Br	18.4%	-5.7	0.8	i	-3.9%	-2.8%
Cc1ccccc1Nc1nc(N2CCOCC2)nc(N2CCOCC2)n1	-28.8%[46.1 µM]	-1.9	-2.4	i	-6.7%	6.31µM*
